Among the data in article PMC7862700, “An all-to-all approach to the identification of sequence-specific readers for epigenetic DNA modifications on cytosine” are binding signal values, retold here.

Holding throughout (assay): DAPPL (digital affinity profiling via proximity ligation, sequencing); 10 mM Tris-HCl pH 7.5, 50 mM NaCl, 1 mM DTT, 4% glycerol, room temperature, 30 min; GST-TFs on glutathione beads, 16-mer random dsDNA library, 0.1% formaldehyde crosslink after washing; high values mean tight binding
Common to all, as to details: protein: recombinant; tags: N-terminal GST; dsDNA, one strand shown

Assay [1] addresses T1, FLI1 (Homo sapiens, UniProt Q01543 1-452).
T1 sequence: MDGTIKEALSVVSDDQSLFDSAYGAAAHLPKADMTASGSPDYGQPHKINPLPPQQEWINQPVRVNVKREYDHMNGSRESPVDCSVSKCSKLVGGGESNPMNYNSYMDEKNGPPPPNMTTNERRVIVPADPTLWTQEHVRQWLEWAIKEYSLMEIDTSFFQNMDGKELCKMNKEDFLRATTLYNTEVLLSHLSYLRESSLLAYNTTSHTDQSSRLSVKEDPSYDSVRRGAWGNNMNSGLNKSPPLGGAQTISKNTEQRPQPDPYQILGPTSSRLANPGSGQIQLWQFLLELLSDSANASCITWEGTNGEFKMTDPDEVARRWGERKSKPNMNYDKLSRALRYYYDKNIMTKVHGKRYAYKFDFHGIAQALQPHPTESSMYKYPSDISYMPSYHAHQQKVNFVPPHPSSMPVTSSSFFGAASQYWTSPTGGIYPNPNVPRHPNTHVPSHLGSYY
A digest of the protocol: (§1)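 In yeast, human transcription factors were expressed with a GST fusion, then pulled down on glutathione beads and given DNA barcodes. Pooled with a tag-only sample, they were exposed to 200 nmole of a 16-mer random double-stranded DNA library (Tris/NaCl/DTT/glycerol buffer, room temperature, 30 min), washed, crosslinked with 0.1% formaldehyde, proximity-ligated using BsaI/T4 ligase for 1 h at 37 °C, PCR-amplified and read on an Illumina NextSeq500. Each hexamer's frequency of reads for a factor, divided by the matching frequency for the tag-only sample, gives the binding signal.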

For assay [2], the target named is T2, ELK1 (Homo sapiens, UniProt P19419 1-428).
T2 sequence: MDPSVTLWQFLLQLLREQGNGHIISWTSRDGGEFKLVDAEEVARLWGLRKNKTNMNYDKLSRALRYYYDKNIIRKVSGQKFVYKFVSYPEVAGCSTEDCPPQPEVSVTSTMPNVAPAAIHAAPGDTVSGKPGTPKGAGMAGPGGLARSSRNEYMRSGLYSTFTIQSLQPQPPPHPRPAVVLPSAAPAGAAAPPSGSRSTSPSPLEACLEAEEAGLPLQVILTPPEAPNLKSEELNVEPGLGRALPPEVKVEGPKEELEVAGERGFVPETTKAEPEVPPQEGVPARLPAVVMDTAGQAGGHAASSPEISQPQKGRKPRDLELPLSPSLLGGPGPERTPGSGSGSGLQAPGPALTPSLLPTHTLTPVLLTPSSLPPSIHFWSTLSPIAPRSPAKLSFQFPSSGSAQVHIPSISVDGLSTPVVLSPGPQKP
A digest of the protocol:
as §1

Assay [3] has as its target T3, GABPA (Homo sapiens, UniProt Q06546 1-454).
T3 sequence: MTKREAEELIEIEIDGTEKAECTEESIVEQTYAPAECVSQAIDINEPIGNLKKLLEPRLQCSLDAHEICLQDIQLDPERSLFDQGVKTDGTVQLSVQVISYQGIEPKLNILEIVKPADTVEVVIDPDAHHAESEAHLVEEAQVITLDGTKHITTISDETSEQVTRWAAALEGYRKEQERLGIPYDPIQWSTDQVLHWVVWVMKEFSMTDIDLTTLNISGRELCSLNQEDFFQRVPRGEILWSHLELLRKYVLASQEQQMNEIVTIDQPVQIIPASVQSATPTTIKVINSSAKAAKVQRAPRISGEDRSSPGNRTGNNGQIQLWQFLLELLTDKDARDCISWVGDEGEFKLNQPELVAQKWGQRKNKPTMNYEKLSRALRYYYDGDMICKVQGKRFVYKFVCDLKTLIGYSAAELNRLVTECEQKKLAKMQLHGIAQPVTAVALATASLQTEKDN
Summed up: as §1

In assay [4] the target is T4, ERG (Homo sapiens, UniProt P11308 1-479).
T4 sequence: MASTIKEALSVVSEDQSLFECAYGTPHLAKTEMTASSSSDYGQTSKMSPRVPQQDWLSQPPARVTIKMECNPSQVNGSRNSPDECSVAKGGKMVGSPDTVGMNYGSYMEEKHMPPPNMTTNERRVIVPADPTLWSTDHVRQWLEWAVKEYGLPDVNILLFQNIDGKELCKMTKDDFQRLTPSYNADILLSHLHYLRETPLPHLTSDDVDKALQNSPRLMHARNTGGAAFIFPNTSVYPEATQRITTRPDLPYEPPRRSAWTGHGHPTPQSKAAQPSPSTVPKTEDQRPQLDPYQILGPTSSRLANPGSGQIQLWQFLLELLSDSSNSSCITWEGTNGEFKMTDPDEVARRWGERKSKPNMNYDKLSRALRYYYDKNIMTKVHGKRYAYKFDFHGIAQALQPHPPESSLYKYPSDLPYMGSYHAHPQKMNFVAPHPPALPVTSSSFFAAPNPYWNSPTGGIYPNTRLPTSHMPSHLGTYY
Summed up:
as §1

Assay [5] has as its target ELF1 (Homo sapiens, UniProt P32519 1-619). Summed up: as §1
The target in assay [6] is T5, EHF (Homo sapiens, UniProt Q9NZC4 1-300).
T5 sequence: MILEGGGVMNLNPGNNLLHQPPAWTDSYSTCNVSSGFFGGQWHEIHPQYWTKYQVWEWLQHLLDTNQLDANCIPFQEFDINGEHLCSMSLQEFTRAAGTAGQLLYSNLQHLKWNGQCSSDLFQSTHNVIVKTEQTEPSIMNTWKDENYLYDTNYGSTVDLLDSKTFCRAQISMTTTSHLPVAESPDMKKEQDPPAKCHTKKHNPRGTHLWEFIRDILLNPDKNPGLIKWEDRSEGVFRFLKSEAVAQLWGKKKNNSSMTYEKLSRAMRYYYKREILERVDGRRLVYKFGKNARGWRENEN
Summed up: as §1

The target of assay [7] is SPI1 (Homo sapiens, UniProt P17947 1-270). Summed up: as §1
The target in assay [8] is SPIB (Homo sapiens, UniProt Q01892 1-262). A digest of the protocol: as §1
In assay [9] the target is T6, ELK3 (Homo sapiens, UniProt P41970 1-407).
T6 sequence: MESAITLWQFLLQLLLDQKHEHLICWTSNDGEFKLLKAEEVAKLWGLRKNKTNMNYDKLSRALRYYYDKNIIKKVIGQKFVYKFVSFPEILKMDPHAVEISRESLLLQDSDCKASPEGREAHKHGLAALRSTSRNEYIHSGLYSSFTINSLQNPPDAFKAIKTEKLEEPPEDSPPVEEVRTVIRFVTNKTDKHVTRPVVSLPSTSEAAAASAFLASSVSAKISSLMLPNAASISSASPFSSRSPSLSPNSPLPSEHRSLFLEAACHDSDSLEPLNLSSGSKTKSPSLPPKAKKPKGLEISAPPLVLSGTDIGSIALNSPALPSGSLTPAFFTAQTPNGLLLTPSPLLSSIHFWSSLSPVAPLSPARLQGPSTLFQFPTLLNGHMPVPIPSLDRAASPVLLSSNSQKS
A digest of the protocol: as §1

Chain of SPIB (Q01892 whole entry): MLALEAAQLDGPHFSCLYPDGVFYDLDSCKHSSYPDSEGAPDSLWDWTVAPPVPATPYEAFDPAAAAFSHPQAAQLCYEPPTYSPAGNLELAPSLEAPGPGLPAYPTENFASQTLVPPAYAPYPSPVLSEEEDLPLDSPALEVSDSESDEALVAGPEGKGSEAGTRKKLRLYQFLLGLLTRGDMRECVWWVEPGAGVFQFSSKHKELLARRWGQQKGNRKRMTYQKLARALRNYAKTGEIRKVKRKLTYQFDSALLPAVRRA
Chain of ELF1 (P32519 whole entry): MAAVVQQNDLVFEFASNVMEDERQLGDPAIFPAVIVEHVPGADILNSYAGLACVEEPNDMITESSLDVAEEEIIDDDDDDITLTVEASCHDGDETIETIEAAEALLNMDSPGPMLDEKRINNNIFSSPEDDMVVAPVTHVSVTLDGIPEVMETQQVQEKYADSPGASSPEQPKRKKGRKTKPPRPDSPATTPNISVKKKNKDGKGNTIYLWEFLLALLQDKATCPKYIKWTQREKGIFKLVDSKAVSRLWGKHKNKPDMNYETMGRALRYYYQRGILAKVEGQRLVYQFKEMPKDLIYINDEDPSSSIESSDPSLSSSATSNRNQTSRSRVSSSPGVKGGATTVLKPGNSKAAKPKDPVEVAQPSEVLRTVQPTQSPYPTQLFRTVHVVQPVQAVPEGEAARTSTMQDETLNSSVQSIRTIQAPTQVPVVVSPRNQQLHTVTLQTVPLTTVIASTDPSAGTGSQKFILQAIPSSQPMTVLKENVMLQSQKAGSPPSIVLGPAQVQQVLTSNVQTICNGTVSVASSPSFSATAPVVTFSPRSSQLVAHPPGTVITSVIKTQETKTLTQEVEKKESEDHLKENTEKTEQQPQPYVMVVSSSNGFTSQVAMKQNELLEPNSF

Take GCTCTA: the binding signal in [1] is 1.17 fold enrichment (6-mer frequency, TF over GST control); in assay [2] it was 1.09 fold enrichment (6-mer frequency, TF over GST control); in [3], 1.11 fold enrichment (6-mer frequency, TF over GST control); in assay [4], 1.24 fold enrichment (6-mer frequency, TF over GST control); in assay [5], 1.13 fold enrichment (6-mer frequency, TF over GST control); in [6], 1.23 fold enrichment (6-mer frequency, TF over GST control). Besides, the binding signal in [7] was 1.04 fold enrichment (6-mer frequency, TF over GST control); in assay [8] it was 1.09 fold enrichment (6-mer frequency, TF over GST control); in assay [9], 1.09 fold enrichment (6-mer frequency, TF over GST control).
Take CTACCG: the binding signal in [1] is 1.44 fold enrichment (6-mer frequency, TF over GST control); in assay [2], 1.71 fold enrichment (6-mer frequency, TF over GST control); in [3], 1.58 fold enrichment (6-mer frequency, TF over GST control); in assay [4], 1.5 fold enrichment (6-mer frequency, TF over GST control); in assay [5] it was 1.64 fold enrichment (6-mer frequency, TF over GST control); in [6], 1.55 fold enrichment (6-mer frequency, TF over GST control). Further, the binding signal is 1.52 fold enrichment (6-mer frequency, TF over GST control) in [7]; 1.73 fold enrichment (6-mer frequency, TF over GST control) in assay [8]; 1.57 fold enrichment (6-mer frequency, TF over GST control) in assay [9].
Take GCTTGC: the binding signal in assay [1] was 1.41 fold enrichment (6-mer frequency, TF over GST control); in [2] it was 1.28 fold enrichment (6-mer frequency, TF over GST control); in assay [3], 1.21 fold enrichment (6-mer frequency, TF over GST control); in [4], 1.14 fold enrichment (6-mer frequency, TF over GST control); in assay [5], 1.25 fold enrichment (6-mer frequency, TF over GST control); in [6], 1.28 fold enrichment (6-mer frequency, TF over GST control). Besides, the binding signal was 1.18 fold enrichment (6-mer frequency, TF over GST control) in assay [7]; 1.24 fold enrichment (6-mer frequency, TF over GST control) in assay [8]; 1.3 fold enrichment (6-mer frequency, TF over GST control) in [9].
On to CCATAA, for which the binding signal in [1] is 1.15 fold enrichment (6-mer frequency, TF over GST control); in assay [2] it was 1.15 fold enrichment (6-mer frequency, TF over GST control); in assay [3] it was 1.19 fold enrichment (6-mer frequency, TF over GST control); in assay [4] it was 1.17 fold enrichment (6-mer frequency, TF over GST control); in assay [5] it was 1.15 fold enrichment (6-mer frequency, TF over GST control); in assay [6], 1.05 fold enrichment (6-mer frequency, TF over GST control). The binding signal in assay [7] was 1.17 fold enrichment (6-mer frequency, TF over GST control); in assay [8], 1.16 fold enrichment (6-mer frequency, TF over GST control); in assay [9] it was 1.22 fold enrichment (6-mer frequency, TF over GST control).
ACGCTA: the binding signal was 1.14 fold enrichment (6-mer frequency, TF over GST control) in [1]; 1.18 fold enrichment (6-mer frequency, TF over GST control) in assay [2]; 1.14 fold enrichment (6-mer frequency, TF over GST control) in [3]; 1.2 fold enrichment (6-mer frequency, TF over GST control) in assay [4]; 1.15 fold enrichment (6-mer frequency, TF over GST control) in [5]; 1.1 fold enrichment (6-mer frequency, TF over GST control) in [6]. The binding signal in assay [7] is 1.19 fold enrichment (6-mer frequency, TF over GST control); in assay [8] it was 1.07 fold enrichment (6-mer frequency, TF over GST control); in assay [9] it was 1.27 fold enrichment (6-mer frequency, TF over GST control).
For the sequence AATGTA, the binding signal in assay [1] is 1.19 fold enrichment (6-mer frequency, TF over GST control); in assay [2] it was 1.09 fold enrichment (6-mer frequency, TF over GST control); in [3], 1.1 fold enrichment (6-mer frequency, TF over GST control); in assay [4], 1.17 fold enrichment (6-mer frequency, TF over GST control); in assay [5] it was 1.16 fold enrichment (6-mer frequency, TF over GST control); in assay [6], 1.22 fold enrichment (6-mer frequency, TF over GST control). Besides, the binding signal was 1.12 fold enrichment (6-mer frequency, TF over GST control) in assay [7]; 1.2 fold enrichment (6-mer frequency, TF over GST control) in assay [8]; 1.17 fold enrichment (6-mer frequency, TF over GST control) in assay [9].
CCTTTC: the binding signal in assay [1] is 1.76 fold enrichment (6-mer frequency, TF over GST control); in [2], 1.57 fold enrichment (6-mer frequency, TF over GST control); in assay [3], 1.61 fold enrichment (6-mer frequency, TF over GST control); in assay [4], 1.62 fold enrichment (6-mer frequency, TF over GST control); in assay [5], 1.57 fold enrichment (6-mer frequency, TF over GST control); in assay [6] it was 1.57 fold enrichment (6-mer frequency, TF over GST control). The binding signal in assay [7] is 1.64 fold enrichment (6-mer frequency, TF over GST control); in assay [8], 1.7 fold enrichment (6-mer frequency, TF over GST control); in [9] it was 1.64 fold enrichment (6-mer frequency, TF over GST control).
